Data on 13 molecules can be found in PubChem BioAssay (NCI).

Among the test systems are NCI-H23 lung; NCI-H226 lung; NCI-H322M lung; HOP-62 NSCLC; NCI-H460 lung; HOP-92 NSCLC; NCI-H522 lung; A549/ATCC NSCLC; 786-0 renal; COLO 205 colon.
Experiment in all cases: NCI-60 one-dose screen, 48 h (100 = growth as untreated, 0 = no growth, -100 = all killed)
What all share (details): 10 µM unless noted

Structures are written as SMILES. The panel holds about 83,000 compounds, 20% with a hit somewhere; the sample as a whole holds those more often.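 How to read the values: 0–100, growth inhibition (40 = 60% inhibited); 0, no net growth; -100 to 0, cell death (-40 = 40% of starting cells died; -100 = all dead).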 A number with no mark means an inactive call. Activity calls are given as the source filed them. How the source made its calls: active means growth percent below 10; inactive means the rest.

`O=C(/C=C/c1cc(CN2CCOCC2)c(O)c2ncccc12)c1cc(CN2CCOCC2)c(O)c2ncccc12`: the growth was 30.5% in the assay with NCI-H23 lung; 34.6% with NCI-H226 lung; 45.5% in the assay with NCI-H322M lung; 16% in the assay with HOP-62 NSCLC; 9.34% (active) in the assay with NCI-H460 lung; -4.72% (active) with HOP-92 NSCLC. The growth in the assay with NCI-H522 lung is 14.4%; in the assay with A549/ATCC NSCLC, 2.72% (active); with 786-0 renal, 24.6%; with COLO 205 colon it was 30.2%.
Regarding `CSc1nc(Nc2cccc(NC(=O)CCl)c2)c(C#N)c(-c2cccc([N+](=O)[O-])c2)n1`, the growth was 40.3% with NCI-H23 lung; 42.2% with NCI-H226 lung; 97.4% in the assay on NCI-H322M lung; 86.5% in the assay on HOP-62 NSCLC; 86.8% in the assay with NCI-H460 lung; 40.7% in the assay on HOP-92 NSCLC. Besides, the growth in the assay with NCI-H522 lung is -55.9% (active); in the assay on A549/ATCC NSCLC, 95.9%; with 786-0 renal, 73.2%; in the assay with COLO 205 colon, 35.9%.
On to `O=C1/C(=C/N2N=C(c3ccc4ccccc4c3)CC2c2ccccc2O)SC(=S)N1c1cccnc1` (stereo not given), for which the growth in the assay on NCI-H23 lung was 43.3%; with NCI-H226 lung, 31.7%; in the assay with NCI-H322M lung, 46%; in the assay with HOP-62 NSCLC it was 25.2%; in the assay with NCI-H460 lung, 15.3%; in the assay with HOP-92 NSCLC, 77%. Moreover, the growth with NCI-H522 lung is 21.1%; in the assay with A549/ATCC NSCLC, 18.8%; in the assay on 786-0 renal, 14%; in the assay with COLO 205 colon it was 27.3%.
For `COc1cc2nc(N3CCCC3)nc(NCC3CCCCC3)c2cc1OC`, the growth in the assay with NCI-H23 lung was 57.3%; with NCI-H226 lung, 80.1%; in the assay on NCI-H322M lung it was 50.1%; with HOP-62 NSCLC it was 74.7%; in the assay with NCI-H460 lung, -45% (active); with HOP-92 NSCLC it was -16.9% (active). Also, the growth in the assay with NCI-H522 lung was -57.2% (active); in the assay on A549/ATCC NSCLC, 6.9% (active); with 786-0 renal, -82.5% (active); in the assay with COLO 205 colon, -86.2% (active).
For the molecule `COc1ccc(-c2nn(-c3ccc(Cl)cc3)cc2-c2nc3ccccc3[nH]2)cc1`, the growth was 89.1% with NCI-H23 lung; 91.4% in the assay with NCI-H226 lung; 102% in the assay on NCI-H322M lung; 113% with HOP-62 NSCLC; 88.1% in the assay on NCI-H460 lung; 97% in the assay with HOP-92 NSCLC. Further, the growth in the assay with NCI-H522 lung is 67.7%; in the assay with A549/ATCC NSCLC it was 95.4%; in the assay with 786-0 renal, 103%; in the assay on COLO 205 colon, 101%.
On to `O=C1/C(=C/c2ccccc2)SC(=S)N1CCc1ccc(O)cc1`, for which the growth was 98% with NCI-H23 lung; 90.2% in the assay with NCI-H226 lung; 97.1% with NCI-H322M lung; 94% with HOP-62 NSCLC; 99.4% in the assay with NCI-H460 lung; 79.9% in the assay on HOP-92 NSCLC. Further, the growth in the assay with NCI-H522 lung is 54.8%; in the assay with A549/ATCC NSCLC, 93.6%; in the assay with 786-0 renal, 89.5%; in the assay on COLO 205 colon it was 108%.
Regarding `COc1cccc(/C=C2\SC(=Nc3ccc(NC(C)=O)cc3)NC2=O)c1OC`, the growth in the assay on NCI-H23 lung was 92.2%; in the assay on NCI-H226 lung, 103%; in the assay on NCI-H322M lung, 94.3%; in the assay on HOP-62 NSCLC, 92.3%; with NCI-H460 lung, 99.7%; in the assay with HOP-92 NSCLC, 55.3%. Moreover, the growth in the assay with NCI-H522 lung is 89.2%; in the assay on A549/ATCC NSCLC it was 96%; with 786-0 renal, 67.9%; in the assay on COLO 205 colon it was 111%.
With `COc1cccc(-c2nc3sccn3c2-c2ccnc(NCCNS(=O)(=O)c3ccccc3)c2)c1`, the growth was 18.9% in the assay on NCI-H23 lung; 18.7% with NCI-H226 lung; 58.3% in the assay with NCI-H322M lung; 36.8% in the assay on HOP-62 NSCLC; 20% in the assay on NCI-H460 lung; 21.9% with HOP-92 NSCLC. Moreover, the growth with NCI-H522 lung is 29.8%; with A549/ATCC NSCLC, 10.3%; in the assay on 786-0 renal, 38.9%; with COLO 205 colon, 21.6%.
As to `Cc1cc(N2CCOCC2)nc(N[C@@H]2CCC[C@H](Nc3ccnc4cc(Cl)ccc34)C2)n1`, the growth in the assay on NCI-H23 lung was 62%; with NCI-H226 lung, 34.2%; in the assay with NCI-H322M lung, 27.2%; with HOP-62 NSCLC, -15.2% (active); in the assay on NCI-H460 lung it was 12.2%; in the assay on HOP-92 NSCLC it was -21.7% (active). Moreover, the growth in the assay on NCI-H522 lung is -26.8% (active); with A549/ATCC NSCLC it was 13.8%; in the assay with 786-0 renal, -73% (active); in the assay with COLO 205 colon, -82% (active).
Turning to `CSc1nc(Nc2cccc(NC(=O)/C(C#N)=C/c3c(Cl)cccc3Cl)c2)c(C#N)c(-c2cccc([N+](=O)[O-])c2)n1`, the growth in the assay on NCI-H23 lung is 57.9%; in the assay on NCI-H226 lung, 64.9%; in the assay with NCI-H322M lung, 85.5%; with HOP-62 NSCLC, 89.7%; with NCI-H460 lung, 71.7%; in the assay with HOP-92 NSCLC, 59.8%. Moreover, the growth in the assay with NCI-H522 lung is 38.8%; in the assay with A549/ATCC NSCLC, 92%; in the assay with 786-0 renal, 54%; in the assay on COLO 205 colon, 76%.
For the molecule `O=[N+]([O-])c1ccc2c(c1)Cc1cc(F)ccc1-2`, the growth in the assay with NCI-H23 lung was 105%; in the assay with NCI-H226 lung it was 99.4%; with NCI-H322M lung, 95.6%; in the assay on HOP-62 NSCLC it was 106%; with NCI-H460 lung, 106%; in the assay with HOP-92 NSCLC, 80.2%. Moreover, the growth in the assay on NCI-H522 lung was 104%; in the assay with A549/ATCC NSCLC it was 88.5%; in the assay on 786-0 renal it was 95.4%; in the assay on COLO 205 colon, 107%.
Consider `COC(=O)[C@]12CCC(C)(C)C[C@H]1[C@H]1C(=O)C[C@@H]3[C@@]4(C)c5c([nH]c6ccccc6c5=O)C(C)(C)[C@@H]4CC[C@@]3(C)[C@]1(C)CC2`, for which the growth was 65.8% with NCI-H23 lung; 65.7% with NCI-H226 lung; 90.4% in the assay with NCI-H322M lung; 85.5% in the assay with HOP-62 NSCLC; 66.8% in the assay with NCI-H460 lung; 85.8% with HOP-92 NSCLC. Also, the growth in the assay on NCI-H522 lung is 45.1%; in the assay with A549/ATCC NSCLC, 34.8%; with 786-0 renal, 86.3%; with COLO 205 colon, 77.5%.
In the case of `Cc1cc2c3ccccc3ccc2[n+]2ccccc12`, the growth was 46.4% in the assay with NCI-H23 lung; 43.4% in the assay on NCI-H226 lung; 47.2% in the assay with NCI-H322M lung; 9.19% (active) in the assay on HOP-62 NSCLC; 63.1% in the assay on NCI-H460 lung; 71.5% in the assay on HOP-92 NSCLC. Besides, the growth was -10.1% (active) in the assay on NCI-H522 lung, -16.9% (active) in the assay with A549/ATCC NSCLC, 24% in the assay with 786-0 renal and 54.1% with COLO 205 colon.
